Assay outcomes as filed in PubChem.
The list is not random: actives were taken first. Their share in the collection is about 1.1%.
HTR5A inv ctr: HTR5A inverse agonists in luminescence cell assay, primary screen, counter-screen for OPRM1-OPRD1 heterodimer inverse agonist project, full-deck HTS. 5-hydroxytryptamine receptor 5A (Homo sapiens), P47898. HTR5A cell line, inverse agonism. inhibition, % at 9.3 µM. actives 0.083% (n = 340,000). AID 504634, 2011; in the data active = inhibition mostly above about 23%, no sharp cut-off; inactive = mostly below about 18%;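 note: 0% = cells with DMSO and 100% = no-cell wells with DMSO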
Bfl-1 A1 inh: caspase 3/7 activation in MEF A1-2A-BIM cells, primary screen, A1 inhibitor project, cell-based, luminescence, HTS; Caspase-Glo 3/7 luminescence, 3 h; percent of clofoctol response, vehicle zero; caspase activation, % (no concentration beside the values); actives 0.066% (n = 330,000); AID 2462, 2010;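 active = over half of replicate activation scores above 10%, or exactly half above 10 with the replicate mean above 10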
MOR-DOR ag: agonists of OPRM1-OPRD1 heterodimerization, primary screen, cell-based, luminescence. cells. activation, % at 9.3 µM. actives 0.3% (n = 340,000). AID 504326, 2011;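 note: 0% = vehicle-treated cells and 100% = reference agonist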
Target sequence (P35372 whole entry, looked up): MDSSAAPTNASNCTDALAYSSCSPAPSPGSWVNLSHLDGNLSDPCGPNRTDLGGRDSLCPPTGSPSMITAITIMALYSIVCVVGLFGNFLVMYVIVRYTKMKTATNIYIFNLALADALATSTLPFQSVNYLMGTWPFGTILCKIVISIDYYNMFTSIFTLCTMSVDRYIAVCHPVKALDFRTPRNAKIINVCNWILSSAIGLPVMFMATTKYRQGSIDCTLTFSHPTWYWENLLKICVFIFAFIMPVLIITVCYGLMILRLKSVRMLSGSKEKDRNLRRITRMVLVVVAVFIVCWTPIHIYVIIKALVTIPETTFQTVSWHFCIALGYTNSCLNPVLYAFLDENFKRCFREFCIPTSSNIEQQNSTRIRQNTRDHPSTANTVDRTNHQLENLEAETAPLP
Target sequence (P41143 whole entry, looked up): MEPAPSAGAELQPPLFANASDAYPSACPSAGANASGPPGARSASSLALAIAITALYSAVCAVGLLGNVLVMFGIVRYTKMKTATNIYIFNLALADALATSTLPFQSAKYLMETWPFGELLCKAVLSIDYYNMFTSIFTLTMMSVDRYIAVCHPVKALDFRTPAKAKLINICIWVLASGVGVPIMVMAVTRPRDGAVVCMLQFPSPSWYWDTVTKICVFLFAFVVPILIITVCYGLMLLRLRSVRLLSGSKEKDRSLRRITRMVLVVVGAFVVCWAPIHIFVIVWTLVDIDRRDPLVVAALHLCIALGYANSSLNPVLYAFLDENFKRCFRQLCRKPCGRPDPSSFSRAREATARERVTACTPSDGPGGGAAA
OPRM1-OPRD1 inv: inverse agonists of MOR-DOR heterodimerization, primary screen, cell-based, luminescence; inhibition, % at 9.3 µM; cell-based MOR-DOR heterodimer luminescence, inverse agonism; actives 0.21% (n = 340,000); AID 504357, 2011; in the data active = inhibition above about 22%, passing the limit was not always enough;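 note: 0% = cells with DMSO and 100% = wells without cells with DMSO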
HTR5A ag ctr: HTR5A agonists in luminescence cell assay, primary screen, counter-screen for OPRM1-OPRD1 heterodimer agonist project, full-deck HTS. 5-hydroxytryptamine receptor 5A (Homo sapiens), P47898. actives 0.61% (n = 340,000). activation, % at 9.3 µM. cell-based; in the data active = activation mostly above about 9.5%, no sharp cut-off; inactive = mostly below about 7.6%;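 note: 0% = cells with vehicle only and 100% = reference agonist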
MOR-DOR ag conf: agonists of MOR-DOR heterodimerization, confirmation, cell-based, luminescence. activation, % at 9.3 µM. AID 504904, 2011. shares compounds with MOR-DOR ag. cells, luminescence complementation. actives 45% (n = 830);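 note: 0% = vehicle-treated cells and 100% = reference agonist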
HTR5A ag counter: HTR5A agonists in cells, counter-screen for OPRM1-OPRD1 heterodimer agonist project, cell-based, luminescence. AID 504905, 2011. actives 8% (n = 830). shares compounds with MOR-DOR ag. HTR5A agonist counterscreen. activation, % at 9.3 µM; in the data active = activation above about 17%;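 note: 0% = vehicle-treated cells and 100% = reference agonist response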
The depositor's hits bear a star; i = inactive; nt = no result given. Cut-off read from the data, not from the text of the source, unless noted: active = activation above about 18%; inactive = the rest.

SMILES	HTR5A inv ctr	Bfl-1 A1 inh	MOR-DOR ag	OPRM1-OPRD1 inv	HTR5A ag ctr	MOR-DOR ag conf	HTR5A ag counter
COc1ccc2[nH]cc(CCN=C(N)N)c2c1	-15	-1	0	0	6	nt	nt
CN1CC[C@]23c4c5ccc(O)c4OC2[C@H](O)C=CC3[C@H]1C5 (some centres not stated)	-1	nt	nt	nt	0	nt	5
COc1ccc(C(CNC(=O)CCc2ccsc2)N(C)C)cc1 (configuration not stated)	13	0	405*	i	2	55*	-3
Cc1cc(NC(=O)CCl)nn1C	-18	-2	91*	-469	6	1	2
O=c1c([N+](=O)[O-])cn(O)cc1[N+](=O)[O-]	15	nt	-1	3	-4	nt	nt
CC12CC[C@H]3[C@@H](CCC4(O)C[C@H](O)CCC34/C=N/NC(=O)c3ccccc3F)C1(O)CCC2C1=CC(=O)OC1 (some centres not stated)	9	0	13	-64	11	nt	nt
COc1ccc(CNCCc2c[nH]c3ccccc23)c(OC)c1C	-25	0	21*	-95	7	48*	15
COC(=O)C1=C(c2ccc(OC(F)(F)F)cc2)C[C@@H]2CC[C@H]1N2C(=O)NCCOc1ccc(OC)cc1	-4	-1	-1	7	2	nt	nt
CCC(=O)OC1(c2ccccc2)CCN(C)CC1C (configuration not stated)	nt	1	nt	nt	nt	nt	nt
c1ccc(C2(N3CCCCC3)CCCCC2)cc1	18	nt	374*	i	-8	346*	-2
CC12CCC3c4ccc(OC(=O)N(CCCl)CCCl)cc4CCC3C1CCC2O (configuration not stated)	-9	nt	2	-13	2	nt	nt
CCOc1cc2c(cc1OCC)-n1cccc1C(c1cccc(OCC)c1O)NC2 (configuration not stated)	9	0	0	2	-2	nt	nt
CCC(COC(=O)c1cc(OC)c(OC)c(OC)c1)(c1ccccc1)N(C)C (configuration not stated)	17	-1	54*	-294	-5	51*	14
CC1(C)CC(CCNCc2ccc3c(c2)OCO3)(Cc2ccccc2)CCO1 (configuration not stated)	3	0	31*	-163	-1	28*	-4
COc1cccc2c1N=C1CCCC3CN(C(C)=O)CCC123 (configuration not stated)	-2	nt	-2	12	0	nt	nt
CC12CCC3C(CCC4CC(=O)OCC43C)C1CCC2O (configuration not stated)	-32	nt	1	-4	8	nt	nt
C[C@@H]1O[C@@H](O[C@@H]2C=C3CCC4C(CC[C@]5(C)[C@@H](c6ccc(=O)oc6)CC[C@]45O)[C@@]3(C)CC2)[C@H](O)[C@H](O)[C@H]1O (some centres not stated)	-106	0	71*	-382	30*	34*	27*
CCC(C)N1C(=O)NC(=O)C2(Cc3c(ccc4ccccc34)N(C)C2)C1=O (configuration not stated)	-30	1	20*	-126	13	215*	-1
CC(N)Cc1c[nH]c2ccc(Cl)cc12 (configuration not stated)	-42	0	-2	12	2	nt	nt
FC(F)(F)c1ccccc1CNCCc1c[nH]c2ccccc12	10	0	2	-10	-3	nt	nt
CN(C)C1(CNC(=O)Nc2ccc(Cl)c(Cl)c2)CCCCC1	-19	1	67*	-358	7	-1	-4
COc1cc2c(cc1OC)C13CCN4CC5=CCOC(CC(=O)O)C(C5CC41)C3N2 (configuration not stated)	-10	nt	-1	6	3	nt	nt
COC(=O)C1=CO[C@@H](C)[C@@H]2CN(CCc3c[nH]c4ccccc34)CC[C@H]12	-13	0	92*	i	-8	123*	1
COC(=O)C1=COC(C)C2CN3CCC4(C(=O)Nc5ccccc54)C3CC12 (configuration not stated)	21	2	-1	4	1	nt	nt
CN1CCC23c4c5ccc(O)c4O[C@@H]2[C@H](O)C=CC3C1C5 (some centres not stated)	5	nt	nt	nt	-2	nt	nt
SMILES	HTR5A inv ctr	Bfl-1 A1 inh	MOR-DOR ag	OPRM1-OPRD1 inv	HTR5A ag ctr	MOR-DOR ag conf	HTR5A ag counter
CC12CC[C@H]3[C@@H](CCC4(O)C[C@H](O)CCC34/C=N/NC(=O)c3ccccc3O)C1(O)CCC2C1=CC(=O)OC1 (some centres not stated)	-30	-1	35*	-184	9	9	0
CC1[C@H]2Cc3ccc(O)cc3[C@]1(C)CCN2CCc1ccccc1 (some centres not stated)	19	nt	339*	i	-8	315*	0
CN1CCc2nc(SCc3ccccc3Br)c(C#N)cc2C1	-39	3	-2	8	-5	nt	nt
CN(C)C(CNC(=O)Cc1ccc(Br)cc1)c1ccccc1 (configuration not stated)	2	2	141*	i	-1	214*	-5
CCC1C=CC=CC[C@H](C)[C@@H](O)[C@](C)(O)C(=O)[C@@H](C)[C@H](O)[C@@H](C)C(=O)[C@H](C)[C@@H](O)[C@H](C)C=CC(=O)OC2[C@@H](C)C(CC1)OC1(CC[C@@H](C)C(C[C@H](C)O)O1)[C@@H]2C (some centres not stated)	nt	-1	nt	nt	nt	nt	nt
CC1OC(OC2CC(O)C3(CO)C4C(O)CC5(C)C(C6=CC(=O)OC6)CCC5(O)C4CCC3(O)C2)C(O)C(O)C1O (configuration not stated)	0	nt	80*	-404	26*	5	3
COc1ccc2c(c1O)[C@]13CCN(C)[C@H](C2)[C@@H]1CCC(=O)C3	-16	1	96*	i	5	23*	-1
CC(=O)OC1CC[C@]2(C#N)[C@H]3CC[C@]4(C)[C@H](C5C=CC(=O)O5)CCC4(O)C3CCC2(O)C1 (some centres not stated)	-69	1	51*	-246	19*	18	21*
